The supplement of paper PMC11732987, “Enantioselective OTUD7B fragment discovery through chemoproteomics screening and high-throughput optimisation” (Communications Chemistry, 2025)

Tests used:
Assay in all cases: log2 ratio of Biotin-Ahx-Ub-VS probe labelling (fragment/DMSO); higher = less target engagement (more negative = stronger competition), active = hit call of the paper (q ≤ 0.05, log2 ratio ≤ -1)
Conditions in all cases: compound concentration: 200 uM; treatment time: 3 h
[1] = molecular target: USP34 (UniProt Q70CQ2)
Chain of USP34 (Q70CQ2 whole entry, the tested form may be a part): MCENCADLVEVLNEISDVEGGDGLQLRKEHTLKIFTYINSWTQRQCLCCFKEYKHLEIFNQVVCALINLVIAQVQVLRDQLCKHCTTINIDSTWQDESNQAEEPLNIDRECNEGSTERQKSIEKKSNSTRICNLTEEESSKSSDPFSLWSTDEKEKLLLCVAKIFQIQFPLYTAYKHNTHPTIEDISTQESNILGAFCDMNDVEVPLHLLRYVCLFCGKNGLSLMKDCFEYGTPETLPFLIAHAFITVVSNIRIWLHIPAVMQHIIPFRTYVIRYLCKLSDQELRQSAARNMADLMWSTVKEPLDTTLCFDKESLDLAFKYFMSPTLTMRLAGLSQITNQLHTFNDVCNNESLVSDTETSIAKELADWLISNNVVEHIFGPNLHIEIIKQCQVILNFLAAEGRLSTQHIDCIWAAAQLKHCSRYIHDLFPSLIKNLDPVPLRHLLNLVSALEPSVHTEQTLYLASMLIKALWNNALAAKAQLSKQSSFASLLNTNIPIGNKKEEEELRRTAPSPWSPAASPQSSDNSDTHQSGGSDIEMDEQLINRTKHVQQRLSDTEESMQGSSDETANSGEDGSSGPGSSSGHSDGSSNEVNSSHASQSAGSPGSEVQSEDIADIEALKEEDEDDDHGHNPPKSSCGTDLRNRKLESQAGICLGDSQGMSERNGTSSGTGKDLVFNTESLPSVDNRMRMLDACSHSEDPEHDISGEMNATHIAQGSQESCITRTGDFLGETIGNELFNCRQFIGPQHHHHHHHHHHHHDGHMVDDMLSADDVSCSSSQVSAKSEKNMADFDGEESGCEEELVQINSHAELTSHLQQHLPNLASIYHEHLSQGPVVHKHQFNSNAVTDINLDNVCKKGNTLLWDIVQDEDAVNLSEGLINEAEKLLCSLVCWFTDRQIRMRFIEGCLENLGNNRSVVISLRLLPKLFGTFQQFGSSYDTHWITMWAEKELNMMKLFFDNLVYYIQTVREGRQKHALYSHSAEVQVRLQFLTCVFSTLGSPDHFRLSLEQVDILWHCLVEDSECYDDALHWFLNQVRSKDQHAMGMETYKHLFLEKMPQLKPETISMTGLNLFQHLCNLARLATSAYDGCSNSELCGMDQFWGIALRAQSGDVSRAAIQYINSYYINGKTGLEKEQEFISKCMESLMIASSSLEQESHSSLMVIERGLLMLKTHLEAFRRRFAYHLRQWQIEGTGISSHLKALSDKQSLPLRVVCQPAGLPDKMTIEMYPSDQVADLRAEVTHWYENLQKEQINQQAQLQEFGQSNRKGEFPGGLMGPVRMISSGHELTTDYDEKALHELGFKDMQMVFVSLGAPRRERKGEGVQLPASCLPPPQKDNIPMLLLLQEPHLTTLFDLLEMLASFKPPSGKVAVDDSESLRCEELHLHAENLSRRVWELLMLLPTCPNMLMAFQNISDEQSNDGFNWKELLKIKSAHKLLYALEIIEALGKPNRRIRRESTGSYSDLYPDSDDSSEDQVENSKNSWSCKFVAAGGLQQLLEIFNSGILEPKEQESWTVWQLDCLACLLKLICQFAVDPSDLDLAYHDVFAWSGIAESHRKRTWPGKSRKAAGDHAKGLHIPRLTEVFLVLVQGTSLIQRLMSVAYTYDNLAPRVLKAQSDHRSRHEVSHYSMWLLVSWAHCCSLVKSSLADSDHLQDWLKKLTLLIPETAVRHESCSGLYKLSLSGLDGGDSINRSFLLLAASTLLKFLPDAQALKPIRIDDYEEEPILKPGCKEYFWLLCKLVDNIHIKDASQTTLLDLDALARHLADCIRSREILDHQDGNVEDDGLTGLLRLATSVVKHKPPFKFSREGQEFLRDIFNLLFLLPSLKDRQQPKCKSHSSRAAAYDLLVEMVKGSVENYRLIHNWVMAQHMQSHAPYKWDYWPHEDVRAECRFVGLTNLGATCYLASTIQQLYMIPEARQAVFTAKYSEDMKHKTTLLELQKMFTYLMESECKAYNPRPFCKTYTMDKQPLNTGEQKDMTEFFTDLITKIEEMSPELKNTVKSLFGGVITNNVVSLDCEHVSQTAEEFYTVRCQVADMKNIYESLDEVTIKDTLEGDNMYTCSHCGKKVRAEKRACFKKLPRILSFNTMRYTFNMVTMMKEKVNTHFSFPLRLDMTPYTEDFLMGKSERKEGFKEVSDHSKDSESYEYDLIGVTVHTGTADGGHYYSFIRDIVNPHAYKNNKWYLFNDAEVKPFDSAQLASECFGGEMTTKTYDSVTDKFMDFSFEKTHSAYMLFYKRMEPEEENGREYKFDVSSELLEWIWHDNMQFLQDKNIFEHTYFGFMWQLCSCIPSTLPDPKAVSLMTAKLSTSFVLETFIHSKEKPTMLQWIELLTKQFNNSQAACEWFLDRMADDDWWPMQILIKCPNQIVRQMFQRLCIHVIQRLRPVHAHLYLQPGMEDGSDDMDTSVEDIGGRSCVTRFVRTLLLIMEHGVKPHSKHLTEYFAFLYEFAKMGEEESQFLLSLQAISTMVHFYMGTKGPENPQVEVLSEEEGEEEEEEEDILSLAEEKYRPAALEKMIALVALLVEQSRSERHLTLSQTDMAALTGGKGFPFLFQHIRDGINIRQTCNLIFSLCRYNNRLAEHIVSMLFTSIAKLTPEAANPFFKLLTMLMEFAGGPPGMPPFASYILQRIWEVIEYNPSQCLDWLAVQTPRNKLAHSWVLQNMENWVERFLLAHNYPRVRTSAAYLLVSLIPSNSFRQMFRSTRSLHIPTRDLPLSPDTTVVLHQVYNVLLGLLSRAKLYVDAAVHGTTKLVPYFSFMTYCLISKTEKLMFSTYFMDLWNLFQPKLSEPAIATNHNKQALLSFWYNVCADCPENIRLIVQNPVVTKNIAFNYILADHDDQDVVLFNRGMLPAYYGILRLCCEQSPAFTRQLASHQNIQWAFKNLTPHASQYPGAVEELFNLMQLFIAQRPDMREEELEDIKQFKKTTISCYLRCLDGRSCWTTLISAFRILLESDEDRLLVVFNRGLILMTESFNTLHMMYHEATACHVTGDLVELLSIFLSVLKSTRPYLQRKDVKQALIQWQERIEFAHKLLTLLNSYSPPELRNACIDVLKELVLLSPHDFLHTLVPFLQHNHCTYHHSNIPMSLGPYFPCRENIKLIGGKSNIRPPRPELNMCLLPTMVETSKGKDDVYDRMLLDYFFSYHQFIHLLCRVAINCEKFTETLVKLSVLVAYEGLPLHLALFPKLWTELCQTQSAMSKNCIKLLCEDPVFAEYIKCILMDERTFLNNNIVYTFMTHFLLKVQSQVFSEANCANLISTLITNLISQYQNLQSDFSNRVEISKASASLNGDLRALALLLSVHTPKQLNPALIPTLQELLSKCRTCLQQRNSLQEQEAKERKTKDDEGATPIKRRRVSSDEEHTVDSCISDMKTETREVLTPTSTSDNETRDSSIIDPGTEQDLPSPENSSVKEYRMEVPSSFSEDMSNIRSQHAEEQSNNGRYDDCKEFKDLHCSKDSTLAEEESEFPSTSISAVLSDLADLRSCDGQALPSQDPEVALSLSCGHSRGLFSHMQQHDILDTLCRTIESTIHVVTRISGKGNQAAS
Procedure, shortened: (§1)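 The table lists average log2 ratios of fragment over vehicle, from an unpaired t-test on global-median-normalised Spectronaut label-free quantities. Proteins with ≥2 unique peptides were used. Samples were HEK293T lysate (495 µg) treated in triplicate with fragment at 200 µM or vehicle for 3 h, then with Biotin-Ahx-Ub-VS (0.5 µM final) for 1 h, with labelled DUBs NeutrAvidin-enriched and run by diaPASEF LC-MS/MS.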

[2] = molecular target: T1, USP36 (UniProt Q9P275)
T1 sequence (whole entry): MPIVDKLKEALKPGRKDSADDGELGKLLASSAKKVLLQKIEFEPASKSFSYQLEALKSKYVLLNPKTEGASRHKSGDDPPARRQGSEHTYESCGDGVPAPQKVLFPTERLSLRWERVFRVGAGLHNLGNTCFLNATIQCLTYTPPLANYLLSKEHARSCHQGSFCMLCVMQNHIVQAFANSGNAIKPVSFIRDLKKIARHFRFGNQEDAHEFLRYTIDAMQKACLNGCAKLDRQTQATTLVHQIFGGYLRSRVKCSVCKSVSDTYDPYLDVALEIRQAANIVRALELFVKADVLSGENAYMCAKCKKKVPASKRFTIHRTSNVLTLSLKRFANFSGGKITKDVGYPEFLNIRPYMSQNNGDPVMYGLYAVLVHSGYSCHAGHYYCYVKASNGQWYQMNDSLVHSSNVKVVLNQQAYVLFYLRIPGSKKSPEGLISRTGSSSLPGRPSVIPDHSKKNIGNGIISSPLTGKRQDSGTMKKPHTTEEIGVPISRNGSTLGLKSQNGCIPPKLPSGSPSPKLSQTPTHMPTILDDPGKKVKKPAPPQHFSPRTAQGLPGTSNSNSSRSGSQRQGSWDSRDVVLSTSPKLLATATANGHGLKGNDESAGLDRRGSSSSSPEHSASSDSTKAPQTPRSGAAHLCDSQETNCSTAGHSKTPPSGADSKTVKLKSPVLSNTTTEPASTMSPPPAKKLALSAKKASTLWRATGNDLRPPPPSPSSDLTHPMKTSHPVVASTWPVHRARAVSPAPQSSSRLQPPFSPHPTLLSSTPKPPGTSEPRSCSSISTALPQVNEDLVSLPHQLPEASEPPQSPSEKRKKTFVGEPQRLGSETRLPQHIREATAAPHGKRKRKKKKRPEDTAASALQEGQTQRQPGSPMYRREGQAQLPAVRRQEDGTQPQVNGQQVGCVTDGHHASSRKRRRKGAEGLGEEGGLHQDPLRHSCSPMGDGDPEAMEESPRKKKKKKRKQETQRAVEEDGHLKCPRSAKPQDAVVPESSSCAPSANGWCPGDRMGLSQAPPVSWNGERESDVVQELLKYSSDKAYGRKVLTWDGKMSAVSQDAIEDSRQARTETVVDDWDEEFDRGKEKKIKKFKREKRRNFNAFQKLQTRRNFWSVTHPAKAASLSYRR
Procedure, shortened: as §1

[3] = molecular target: T2, USP38 (UniProt Q8NB14)
T2 sequence (whole entry): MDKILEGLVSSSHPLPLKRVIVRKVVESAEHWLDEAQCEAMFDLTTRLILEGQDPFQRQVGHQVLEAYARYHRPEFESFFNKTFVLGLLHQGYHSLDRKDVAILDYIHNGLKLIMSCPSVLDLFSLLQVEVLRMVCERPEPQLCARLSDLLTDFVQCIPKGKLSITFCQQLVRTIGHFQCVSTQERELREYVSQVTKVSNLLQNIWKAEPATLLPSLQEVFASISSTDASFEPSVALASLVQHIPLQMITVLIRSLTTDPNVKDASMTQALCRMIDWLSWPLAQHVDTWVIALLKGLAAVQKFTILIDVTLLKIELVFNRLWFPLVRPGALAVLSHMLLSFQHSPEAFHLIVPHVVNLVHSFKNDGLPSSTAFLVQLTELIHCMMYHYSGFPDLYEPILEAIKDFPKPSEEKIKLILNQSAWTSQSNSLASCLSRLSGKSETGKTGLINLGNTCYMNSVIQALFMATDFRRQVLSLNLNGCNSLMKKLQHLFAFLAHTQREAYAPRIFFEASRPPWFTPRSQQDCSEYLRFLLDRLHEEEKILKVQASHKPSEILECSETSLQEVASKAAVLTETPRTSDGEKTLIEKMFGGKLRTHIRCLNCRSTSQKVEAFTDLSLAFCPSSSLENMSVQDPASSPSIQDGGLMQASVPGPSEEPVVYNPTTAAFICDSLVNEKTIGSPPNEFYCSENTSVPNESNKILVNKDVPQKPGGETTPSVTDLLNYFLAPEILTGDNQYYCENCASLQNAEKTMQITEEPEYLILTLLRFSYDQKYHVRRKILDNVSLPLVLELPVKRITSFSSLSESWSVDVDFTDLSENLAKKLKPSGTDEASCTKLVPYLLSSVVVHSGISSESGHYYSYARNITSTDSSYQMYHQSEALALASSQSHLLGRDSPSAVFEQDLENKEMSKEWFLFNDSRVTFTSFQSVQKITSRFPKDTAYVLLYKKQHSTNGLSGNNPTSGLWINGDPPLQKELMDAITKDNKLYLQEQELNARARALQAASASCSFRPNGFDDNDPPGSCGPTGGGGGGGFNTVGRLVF
Procedure, shortened: as §1

[4] = molecular target: T3, USP39 (UniProt Q53GS9)
T3 sequence (whole entry): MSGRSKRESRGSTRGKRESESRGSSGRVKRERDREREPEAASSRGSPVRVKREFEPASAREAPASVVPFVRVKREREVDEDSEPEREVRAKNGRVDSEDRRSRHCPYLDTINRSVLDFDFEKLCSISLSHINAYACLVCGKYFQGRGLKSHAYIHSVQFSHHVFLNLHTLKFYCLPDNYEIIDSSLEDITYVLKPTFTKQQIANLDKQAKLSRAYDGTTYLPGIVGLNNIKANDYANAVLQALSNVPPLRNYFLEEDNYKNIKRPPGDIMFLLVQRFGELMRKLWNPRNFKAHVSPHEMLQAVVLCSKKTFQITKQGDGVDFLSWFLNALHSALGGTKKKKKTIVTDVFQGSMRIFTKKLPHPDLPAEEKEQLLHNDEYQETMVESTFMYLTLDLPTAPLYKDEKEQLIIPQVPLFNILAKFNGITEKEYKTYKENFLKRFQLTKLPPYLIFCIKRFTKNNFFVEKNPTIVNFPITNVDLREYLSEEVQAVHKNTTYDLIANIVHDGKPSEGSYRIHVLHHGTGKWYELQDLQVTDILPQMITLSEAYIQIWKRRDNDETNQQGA
Procedure, shortened: as §1

[5] = molecular target: T4, USP4 (UniProt Q13107)
T4 sequence (whole entry): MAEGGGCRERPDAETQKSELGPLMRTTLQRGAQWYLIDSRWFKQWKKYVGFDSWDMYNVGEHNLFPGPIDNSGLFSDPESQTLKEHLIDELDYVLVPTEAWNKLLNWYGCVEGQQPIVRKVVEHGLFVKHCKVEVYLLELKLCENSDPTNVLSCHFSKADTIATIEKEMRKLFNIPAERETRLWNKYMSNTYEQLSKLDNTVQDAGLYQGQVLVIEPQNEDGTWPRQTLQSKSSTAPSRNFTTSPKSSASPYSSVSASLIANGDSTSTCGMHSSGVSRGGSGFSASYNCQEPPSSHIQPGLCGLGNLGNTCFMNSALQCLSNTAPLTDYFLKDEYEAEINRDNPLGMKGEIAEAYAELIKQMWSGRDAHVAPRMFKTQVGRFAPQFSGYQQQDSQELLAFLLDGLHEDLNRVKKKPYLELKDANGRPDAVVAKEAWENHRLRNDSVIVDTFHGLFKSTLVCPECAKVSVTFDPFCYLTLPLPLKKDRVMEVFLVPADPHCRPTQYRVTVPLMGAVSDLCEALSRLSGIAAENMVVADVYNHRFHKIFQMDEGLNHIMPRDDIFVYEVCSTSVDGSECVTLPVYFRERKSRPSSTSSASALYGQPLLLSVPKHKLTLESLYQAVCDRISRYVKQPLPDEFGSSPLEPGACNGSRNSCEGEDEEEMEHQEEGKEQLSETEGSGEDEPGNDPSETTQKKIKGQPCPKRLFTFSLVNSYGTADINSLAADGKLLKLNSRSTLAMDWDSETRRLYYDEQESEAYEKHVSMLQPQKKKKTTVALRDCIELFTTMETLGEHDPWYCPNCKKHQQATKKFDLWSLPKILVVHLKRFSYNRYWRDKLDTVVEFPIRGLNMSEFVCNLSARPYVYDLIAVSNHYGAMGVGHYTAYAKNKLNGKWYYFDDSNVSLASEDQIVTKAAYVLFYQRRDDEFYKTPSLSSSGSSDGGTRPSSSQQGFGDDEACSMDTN
Procedure, shortened: as §1

Measured: log2 ratio of Biotin-Ahx-Ub-VS probe labelling

O=C(CCl)Nc1ccc(F)cc1F
inactive: [1] -0.242 | [2] -0.306 | [3] 0.102 | [4] 0.37 | [5] -0.0254
